Measles CPE – protection of cells from measles virus; Measles virus-infected cells, CPE protection, absorbance; protection (pct of control), % at 4 µM; actives 1.5% (n = 140,000); AID 841; in the data active = protection mostly above about 24%, no sharp cut-off; inactive = mostly below about 26%
MT1-MMP txn act – activates MT1-MMP transcription; actives 0.16% (n = 86,000); HT1080 MT1-MMP promoter luciferase reporter, luminescence, overnight; hits give high values; activation factor at 10 µM;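 active = activation factor of at least 2 for MT1-MMP transcription at 10 µM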
PostGolgi yeast – growth inhibition of a yeast mutant, post-Golgi transport screen | post-Golgi transport phenotypic cell assay | inhibition, % at 10 µM | actives 0.9% (n = 98,000);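 note: yeast cells grown in 1536-well plates; yeast grown about 18 h at 30C before absorbance read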
PostGolgi ctrl – inhibits growth of the yeast control strain; actives 5% (n = 98,000); efflux-deficient yeast background strain, growth absorbance A615, 16 h; inhibition, % at 10 µM
* = called active by the depositor; · = no result shown. An excerpt weighted towards active compounds, which were near 5.3% of everything screened. Cut-off read from the data, not from the text of the source, unless noted: active = inhibition above about 30%; inactive = the rest.

SMILES	Measles CPE	MT1-MMP txn act	PostGolgi yeast	PostGolgi ctrl
O=C1CCC/C1=c1\s/c(=C\c2cccnc2)c(=O)n1-c1ccccc1	28*	1	2	9
Cc1noc(/C=C/c2ccco2)c1S(=O)(=O)N1CCC(C(=O)NCc2ccco2)CC1	4	1.1	28	22
Cc1ccc(-n2c3c(cc(C(=O)O)c2=O)C(=O)CC(C)(C)C3)cc1	55*	1.2	-7	9
OCCOCCNc1ncnc2nc[nH]c12	17	1	12	13
C=CCNC(=O)Nc1ccc(Cl)cn1	3	·	·	·
Cc1ccc(N2C(=O)NC(C(F)(F)F)(C(F)(F)F)C3=C2CC(C)(C)CC3=O)cc1	12	·	·	·
CC1(C)CC2CC(C)(CN2C(=O)NC(=O)c2ccccc2)C1 (centres undefined)	13	·	·	·
CCC1(C)OC(=O)N2CCc3c(C)[nH]c4c(C)ccc(c34)C21C (centres undefined)	15	1.1	-1	32*
COc1ccc(C(=O)COC(=O)CNS(=O)(=O)c2ccc(C)cc2)cc1	27	·	·	·
COCCOc1ccc(C(F)(F)F)cc1NC(=O)c1ccc(C(F)(F)F)cc1	29	·	·	·
CCc1ccc(NC(=O)N(C2CCCCC2)C(C)c2cccnc2)cc1 (centres undefined)	30	1	107*	95*
COC(=O)CCc1c(C)[nH]c(C(=O)OCc2ccccc2)c1C	9	1.2	13	31*
COc1ccc(CCNC(=O)C2CC2)cc1OC	46*	1	0	4
c1ccc2c(c1)CCN(c1nc3ccccc3n3cnnc13)C2	10	1.5	-5	43*
COc1ccc(Br)cc1C1N2CC3(C)CN1CC(C)(C2)C3=O (centres undefined)	8	1.1	3	39*
NC(=O)NCCC1=CCCCC1	0	·	-6	2
COc1cc(NC(=O)C2CCCCC2)c(OC)cc1NC(=O)CN1CCCCC1	47*	1.2	17	9
CCn1ncc(Br)c1C(=O)Nc1sc2c(c1C(N)=O)CCC2	33*	0.9	6	-4
Cc1cccc(CS(=O)(=O)Cc2ccc(C(=O)NCCCN3CCCC3)o2)c1	18	0.9	33*	-9
O=C1C2CCCN2C(c2ccc(F)cc2)N1c1nccs1 (centres undefined)	33*	1.2	0	6
O=C(NCCc1ccc(Cl)cc1)C1CCN(S(=O)(=O)N2CCCCC2)CC1	19	1.1	-5	2
O=C(Nc1cccc(Cl)c1)c1ccc(-n2cncn2)c([N+](=O)[O-])c1	2	·	-3	1
O=C(CN1CCOCCOCCOCC1)Nc1ccccc1	2	·	-4	1
COc1cc(OC)c(-c2nc3c[n+](CC(=O)c4ccccc4)ccc3n2C)cc1OC	38*	·	0	1
Cc1cccc2c(=O)cc(C)n(Cc3ccccc3)c12	36*	·	·	·
SMILES	Measles CPE	MT1-MMP txn act	PostGolgi yeast	PostGolgi ctrl
Cc1cccc(CS(=O)(=O)Cc2ccc(C(=O)NCCCN3CCOCC3)o2)c1	5	0.8	-5	-2
O=C(CCl)N(c1ccc(Cl)cc1)c1c[nH]c2ccccc12	1	0	26	44*
CC1(C)CC2(CC(c3ccccc3)Oc3cc(O)ccc32)NC(=S)N1 (centres undefined)	4	·	·	·
OCCSc1nc(-c2cccnc2)nc2ccccc12	3	·	2	38*
COC(=O)[C@@H]1C[C@@H]2CC[C@@H](O)C[C@@H]2N1Cc1ccccc1OS(=O)(=O)c1ccc(C)cc1	·	1	·	·
Cc1nnc(NC(=O)CN2C(=O)c3ccccc3S2(=O)=O)s1	4	0.9	0	4
CCc1nnc(NC(=O)CN2C(=O)/C(=C/c3cc(OC)c(OC)c(OC)c3)SC2=S)s1	9	·	·	·
COc1cc(C(=O)N(CCCO)Cc2cc3ccc(C)c(C)c3[nH]c2=O)cc(OC)c1OC	13	1.2	-3	2
CO/N=C/NC(=O)NOCc1c(Cl)cccc1Cl	21	·	0	32*
COc1ccc(OC)c(NC(=O)Cc2coc3cc(C)cc(C)c23)c1	12	1	-9	-3
N#Cc1nc(-c2ccc(F)cc2)oc1N1CCCC1	4	1	1	8
N#CCc1ccc(NC(=O)Nc2cccc(Cl)c2)cc1	3	1.3	-1	31*
Nn1c(-c2ccccc2Cl)nnc1-c1ccccc1Cl	11	2*	·	·
O=C1C2CCCN2C(=O)N1CCCCN1CCN(c2cccc(Cl)c2)CC1 (centres undefined)	2	·	·	·
O=C(Nc1ccccc1-c1ccccc1)C1CCCN(c2ncccn2)C1 (centres undefined)	21	1.2	6	12
